Assay results taken from PubChem BioAssay (EPA / NIEHS).
The source made the active and inactive calls. How the source made its calls: active means hit-call score of the fitted dose curve at least 0.9, where 1 is the maximum; inactive means score below 0.9.

Test: ATG_ERE_CIS: Attagene CIS-FACTORIAL HepG2 Assay for Estrogen Response Element (ERE) (AID 2282940)
Conditions: HepG2 ERE cis-reporter, Attagene RNA transcript; actives raise or lower the signal
Description: ATG_CIS is a cell-based, multiplexed-readout assay that uses HepG2, a human liver cell line, with measurements taken at 24 hours after chemical dosing in a 24-well plate.ATG_ERE_CIS is one of 52 assay component(s) measured or calculated from the ATG_CIS assay. It is designed to make measurements of mRNA induction, a form of inducible reporter, as detected with fluorescence intensity signals by Reverse transcription polymerase chain reaction (RT-PCR) and Capillary electrophoresis technology.Data from the assay component ATG_ERE_CIS was analyzed into 1 assay endpoint. This assay endpoint, ATG_ERE_CIS, was analyzed with bidirectional fitting relative to DMSO as the negative control and baseline of activity. Using a type of inducible reporter, measures of mRNA for gain or loss-of-signal activity can be used to understand the reporter gene at the transcription factor-level as they relate to the gene ESR1. Furthermore, this assay endpoint can be referred to as a primary readout, because this assay has produced multiple assay endpoints where this one serves a reporter gene function. To generalize the intended target to other relatable targets, this assay endpoint is annotated to the nuclear receptor intended target family, where the subfamily is steroidal.
Human liver HepG2 cells are transiently transfected with multiple reporter transcription units (MRTUs) in 6-well plates using FuGene 6 reagent (Roche; 3 ml FuGene/1 mg DNA). The MRTU constructs are regulated by a cis-regulating element (promoter). […] A major difference between the CIS and TRANS system is that in CIS activities of endogenous TFs are measured, whereas the TRANS assay evaluates changes in activities of exogenous, chimeric NR-Gal4 proteins. […] At the end of 24 hour incubation, total RNA was isolated using TriZol reagent (Invitrogen). The isolated RNA is then reverse-transcribed using oligo(dT) primer and Mo-MLV reverse transcriptase (Invitrogen) with DNAse I (Ambion) treatment for 30 min. The one-tenth of the produced cDNA was amplified by PCR using Taq DNA polymerase (Invitrogen) and two reporter sequence-specific primers. The PCR products were fluorescently labeled by primer extension with 6-arboxyfluorescein (6-FAM) 5'-labeled reporter sequence-specific primer (2 min at 95 C, 20 s at 68 C and 10 min at 72 C) and these products were digested with 5U of HpaI (New England Biolabs) for 2h at 37 C. The fragments were purified using Qiaquick PCR columns (Qiagen), analyzed on an ABI 3130xL genetic analyzer (Applied Biosystems) with peak positions identified by using a set of X-rhodamine (ROX)-labeled MapMarker1000 molecular weight standards (BioVentures). The raw capillary electrophoresis data was processed using Attagraph software (Attagene).

outcome, inactive:
CCCC(=O)OCc1ccccc1, CC=C1CC2C=CC1C2 (stereo not given), CC1=CC[C@H](C(C)C)C=C1, CC1(C)S[C@@H]2[C@H](NC(=O)COc3ccccc3)C(=O)N2[C@H]1C(=O)O, COc1ccc2nc(N)sc2c1, CC(C)CCCCCOC(=O)CCS, c1ccc(-c2ccccn2)nc1, O=C(O)c1cc(Cl)cc([N+](=O)[O-])c1Cl, CCN(CC#N)c1cccc(C)c1, COC(=O)c1sccc1S(N)(=O)=O, NC(=O)C1CO1 (stereo not given), NC(=O)OCC(COC(N)=O)c1ccccc1, CC(C)(C)C1CCCCC1=O (stereo not given), COC=O, O=C(O)CC(C(=O)O)C(CC(=O)O)C(=O)O (stereo not given), FC(F)(F)C(=NOCC1OCCO1)c1ccc(Cl)cc1, COCCOCCOCCOCCOC, O=CN1CCCCC1, FC(F)=C(F)OC(F)(F)C(F)(F)C(F)(F)F, Nc1ccc(Cl)cc1Cl, CC(C)c1ccc2c(c1)CC[C@H]1[C@](C)(CN)CCC[C@]21C, CCCCCCC1(C)CCC(=O)O1 (stereo not given), CCCCC(CC)COCC1CO1 (stereo not given), CC(=O)Nc1ccc2c(c1)Cc1cc(NC(C)=O)ccc1-2, Cc1ccc2oc(=O)ccc2c1, O=[N+]([O-])c1ccc(CO)cc1, CC(C)C(=O)C(C)C, CCCCCCCC(C)=O, CCOC(=O)c1ccccc1C(=C1C=C(Br)C(=O)C(Br)=C1)c1cc(Br)c(O)c(Br)c1, c1c[nH]cn1, C=CCOCC(O)CCl (stereo not given), CN(C)CCCN(C)C, CC(=O)CC(N)=O, S=C(NC1CCCCC1)NC1CCCCC1, CCCCC/C=C\CCC=O

AC50, active:
C[Si](C)O[Si](C)(C)O[Si](C)(C)O[Si](C)C 46.2 µM, Cc1cc(O)c(Cl)c(C)c1Cl 28.3 µM, CC(=O)OCC(=O)[C@@]12N=C(C)O[C@@H]1C[C@H]1[C@@H]3CCC4=CC(=O)C=C[C@]4(C)[C@H]3[C@@H](O)C[C@@]12C 34.2 µM, CC1(C)O[C@@H]2C[C@H]3[C@@H]4C[C@H](F)C5=CC(=O)C=C[C@]5(C)[C@@]4(F)[C@@H](O)C[C@]3(C)[C@]2(C(=O)CO)O1 4.27 µM, CCc1c(C(=O)O)c(=O)cnn1-c1ccc(Cl)cc1 28.5 µM
